# Measurements from PubChem BioAssay.
# Active and inactive are the calls of the source. Unless noted, the rule behind the calls is not given here.
# Assays:
# [1] = resazurin metabolic signal in HepG2 cells – cell-based, resazurin fluorescence, 24 h, PK04 Diversity Set, profiling panel (AID 1172); details: HepG2 viability, higher = more signal
# [2] = budding yeast growth changes without added modifier – OD600, strain BY4716, 24 h, basal condition, primary screen (AID 1173); details: S. cerevisiae BY4716 growth, OD600, 24 h; higher = more signal, called active from +8 up or from −8 down
# [3] = viability profiling in MM1S myeloma cells – cell-based, resazurin fluorescence, basal, 24 h, PK04 Diversity Set, profiling panel (AID 1174); details: higher = more signal, called active from +8 up or from −8 down;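 note: MM1S multiple myeloma cell line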
# [4] = molecular target: Dihydroorotate dehydrogenase (quinone), mitochondrial (Plasmodium falciparum (isolate 3D7)) (UniProt Q08210); experiment: inhibition of P. falciparum DHODH – biochemical, C-terminal His tag, absorbance 600 nm, primary screen (AID 1175); details: PfDHODH enzyme, DCIP absorbance 600 nm; higher = more signal, called active from +8 up or from −8 down;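 note: recombinant parasite enzyme with a five histidine tag at its C terminus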
# [5] = inhibition of PAO1 biofilm formation – strain PAO1, LB-PBS medium, absorbance 600 nm, primary screen (AID 1176); details: P. aeruginosa PAO1 growth/biofilm, A600, 12 h; higher = more signal
# [6] = growth modulation of vineyard yeast isolate – strain RM11-1a, OD600, basal, 24 h, primary screen (AID 1177);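 note: cultures grown under basal conditions with no added stressor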; details: S. cerevisiae RM11-1a growth, OD600, 24 h; higher = more signal, called active from +8 up or from −8 down
# [7] = growth of efflux-deficient E. coli DRC39 – strain DRC39, OD650, 24 h, E. coli filamentation inducers, primary screen (AID 1178);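 note: growth measured as culture turbidity by optical density at 650 nm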; details: E. coli DRC39 acrAB, higher = more signal, called active from +8 up or from −8 down
# [8] = growth of efflux-deficient E. coli DRC39 – strain DRC39, OD650, 48 h, E. coli filamentation inducers, primary screen (AID 1179);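 note: screen aims at cell division blockers that make cells filament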; details: E. coli DRC39 delta-acrAB growth, higher = more signal, called active from +8 up or from −8 down
# [9] = viability profiling in RPMI8226 myeloma cells – cell-based, resazurin fluorescence, basal, 24 h, PK04 Diversity Set, profiling panel (AID 1180); details: higher = more signal;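 note: RPMI8826 multiple myeloma cell line at 5000 cells per well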
# [10] = molecular target: E3 ubiquitin-protein ligase XIAP (Homo sapiens) (UniProt P98170); experiment: small molecules binding XIAP protein – biophysical, small-molecule microarray, fluorescence 635 nm, primary screen (AID 1181); details: higher = more signal;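 note: score merges 667 nm emission and signal to noise over triplicate slides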
# [11] = system: XIP peptide (Xip251-270) binding; experiment: XIP fragment 251-270 binding compounds – biochemical, small-molecule microarray, fluorescence 635/667 nm, 0.1 µg/mL protein, primary screen (AID 1182); details: fluorescent protein binding, 635 nm, higher = more signal, called active from +8 up or from −8 down
# XIP peptide (Xip251-270) = experiment: compounds binding XIP fragment 251-270 – biochemical, small-molecule microarray, fluorescence 635/667 nm, 0.5 µg/mL protein, primary screen (AID 1183); details: fluorescence 635 nm, higher = more signal
# [12] = blood-stage malaria parasite viability loss – strain 3D7, DAPI fluorescence, 100 nL, primary screen (AID 1184);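 note: parasites grown inside human red blood cells in medium with human serum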; details: P. falciparum 3D7 growth, 3 d, higher = more signal
# [13] = molecular target: Homeobox protein Hox-A13 (Mus musculus) (UniProt Q62424); experiment: disruptors of Hoxa13 oligonucleotide interaction – biochemical, fluorescence polarization, labeled oligonucleotide, primary screen (AID 1185); details: Hoxa13:DNA binding, 15 min, higher = more signal, called active from +8 up or from −8 down
# [14] = blockers of DNA damage checkpoint Chk1 activation – imaging, HeLa, hydroxyurea, phospho-Chk1 antibody, percent positive cells, primary screen (AID 1186); details: hydroxyurea-induced phospho-Chk1 immunofluorescence imaging, higher = more signal
# [15] = blockers of DNA damage checkpoint Chk1 activation – imaging, HeLa, hydroxyurea, phospho-Chk1 nuclear intensity, primary screen (AID 1187); details: hydroxyurea-induced phospho-Chk1 immunofluorescence imaging, higher = more signal
# Homeobox protein Hox-A13 (Mus musculus), sequence (Q62424 whole entry, looked up): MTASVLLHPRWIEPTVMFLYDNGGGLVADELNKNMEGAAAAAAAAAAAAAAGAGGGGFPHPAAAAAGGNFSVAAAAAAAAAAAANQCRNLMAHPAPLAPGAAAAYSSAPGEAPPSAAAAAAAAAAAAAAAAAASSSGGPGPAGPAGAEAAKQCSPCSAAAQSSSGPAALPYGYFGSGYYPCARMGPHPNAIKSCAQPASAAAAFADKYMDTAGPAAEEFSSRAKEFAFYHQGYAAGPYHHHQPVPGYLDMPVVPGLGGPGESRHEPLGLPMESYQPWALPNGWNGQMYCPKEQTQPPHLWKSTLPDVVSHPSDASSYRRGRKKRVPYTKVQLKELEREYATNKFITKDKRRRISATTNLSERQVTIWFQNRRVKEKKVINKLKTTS
# Dihydroorotate dehydrogenase (quinone), mitochondrial (Plasmodium falciparum (isolate 3D7)), sequence (Q08210 whole entry, looked up): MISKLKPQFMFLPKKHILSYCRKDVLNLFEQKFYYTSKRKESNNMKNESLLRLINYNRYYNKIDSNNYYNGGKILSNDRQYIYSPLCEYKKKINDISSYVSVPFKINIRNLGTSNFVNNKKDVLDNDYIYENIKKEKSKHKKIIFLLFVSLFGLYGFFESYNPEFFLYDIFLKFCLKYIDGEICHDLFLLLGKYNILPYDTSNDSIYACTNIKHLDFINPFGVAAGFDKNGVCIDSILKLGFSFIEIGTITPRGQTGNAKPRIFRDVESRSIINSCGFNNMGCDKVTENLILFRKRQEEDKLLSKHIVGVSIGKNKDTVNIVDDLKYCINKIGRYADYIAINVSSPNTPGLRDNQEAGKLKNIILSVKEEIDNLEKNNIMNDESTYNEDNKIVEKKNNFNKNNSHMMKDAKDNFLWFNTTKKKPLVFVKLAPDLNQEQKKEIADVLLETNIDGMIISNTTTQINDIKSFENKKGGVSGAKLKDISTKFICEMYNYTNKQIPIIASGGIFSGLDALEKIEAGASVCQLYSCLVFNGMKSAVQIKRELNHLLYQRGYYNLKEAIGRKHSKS
# E3 ubiquitin-protein ligase XIAP (Homo sapiens), sequence (P98170 whole entry, looked up, the tested form may be a part): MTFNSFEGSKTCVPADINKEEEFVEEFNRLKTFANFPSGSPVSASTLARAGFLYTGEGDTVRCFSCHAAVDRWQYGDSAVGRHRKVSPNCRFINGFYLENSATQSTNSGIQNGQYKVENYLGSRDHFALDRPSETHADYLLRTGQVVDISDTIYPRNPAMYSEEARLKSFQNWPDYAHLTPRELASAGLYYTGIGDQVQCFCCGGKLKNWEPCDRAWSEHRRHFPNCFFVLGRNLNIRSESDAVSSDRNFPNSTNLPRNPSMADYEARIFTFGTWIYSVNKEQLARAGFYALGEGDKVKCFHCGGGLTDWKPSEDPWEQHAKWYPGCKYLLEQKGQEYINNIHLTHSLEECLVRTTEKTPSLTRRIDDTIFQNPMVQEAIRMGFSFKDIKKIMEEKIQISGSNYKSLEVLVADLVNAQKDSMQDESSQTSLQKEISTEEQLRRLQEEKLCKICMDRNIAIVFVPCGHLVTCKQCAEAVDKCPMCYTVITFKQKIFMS
Compound,z-score [1],z-score [2],z-score [3],composite z-score [4],z-score [5],z-score [6],z-score [7],z-score [8],z-score [9],composite z-score [10],composite z-score [11],composite z-score (XIP peptide (Xip251-270)),z-score [12],z-score [13],z-score [14],z-score [15]
C[N+](C)(C)CCCCCCNC(=O)[C@H]1C[C@H]2C(=O)NCC(=O)N2[C@H]1c1cccc(OCCO)c1,0.547,-0.316 (inactive),-0.0342 (inactive),-0.97 (inactive),-0.0743 (inactive),0.254 (inactive),-0.129 (inactive),-0.285 (inactive),-0.252,0.0402,1.32 (inactive),0.695,0.138,-3.97 (inactive),0.145 (inactive),0.136 (inactive)
[N-]=[N+]=Nc1ccccc1[C@@H]1OC(c2ccc(OCCCO)cc2)=N[C@]1(Cc1ccccc1)C(N)=O,1.2,-0.821 (inactive),-0.622 (inactive),0.474 (inactive),-0.0558 (inactive),1.19 (inactive),0.673 (inactive),0.481 (inactive),-0.589,0.0838,0.0123 (inactive),0.0246,-2.06,-5.43 (inactive),-0.707 (inactive),-0.543 (inactive)
COc1ccc(NC(=O)O[C@H]2[C@H](OC(=O)Nc3ccc4c(c3)OCO4)[C@H](OC(=O)Nc3ccc4c(c3)OCO4)[C@@H](OC)O[C@@H]2CO)cc1,-0.637,1.41 (inactive),-0.366 (inactive),0.229 (inactive),0.826 (inactive),1.88 (inactive),0.677 (inactive),0.18 (inactive),-0.686,0.52,1.04 (inactive),0.866,-2.24,-4.94 (inactive),-0.246 (inactive),0.267 (inactive)
C=CC[C@@]1(C(=O)O)N=C(c2ccc(OCCCO)cc2)O[C@@H]1c1ccccc1CN=[N+]=[N-],0.793,-2.58 (inactive),0.747 (inactive),-0.0013 (inactive),-0.043 (inactive),-0.534 (inactive),0.8 (inactive),0.302 (inactive),1.1,0.565,-0.207 (inactive),0.563,-1.34,-6.29 (inactive),-0.222 (inactive),-0.0145 (inactive)
COc1ccc(CCNC(=O)[C@@]2(Sc3ccc(C)cc3)CC(=O)N(C(C)C)[C@@H]2c2ccc(CO)cc2)cc1,-0.335,0.748 (inactive),-0.416 (inactive),0.557 (inactive),0.745 (inactive),1.06 (inactive),-0.252 (inactive),-0.602 (inactive),-0.218,0.0132,0.117 (inactive),0.66,-0.302,-3.28 (inactive),0.0372 (inactive),-0.0512 (inactive)
CCCCC(O)C1C=CC2C(=O)NC(=O)C2N1Nc1ccccn1 (centres undefined),-1.32,0.932 (inactive),-1.09 (inactive),0.487 (inactive),0.695 (inactive),0.369 (inactive),-0.576 (inactive),-0.529 (inactive),-1.07,0.117,-0.634 (inactive),0.146,0.993,-1.21 (inactive),0.846 (inactive),0.318 (inactive)
O=C1NC(=O)C2C1C=CC(C(O)c1ccc(F)cc1)N2Nc1ccccn1 (centres undefined),-1.78,0.272 (inactive),-1.28 (inactive),0.791 (inactive),1.77 (inactive),0.624 (inactive),-0.684 (inactive),-0.69 (inactive),-1.64,0.172,-0.184 (inactive),0.13,1.25,-1.55 (inactive),0.255 (inactive),0.0273 (inactive)
C=C(CC1([C@@H](NP(=O)(c2ccccc2)c2ccccc2)[C@H]2C[C@@H]2CCN(C(=O)OCC)S(=O)(=O)c2ccc(C)cc2)CC1)c1ccccc1,0.716,1.97 (inactive),-1.59 (inactive),0.0407 (inactive),0.687 (inactive),1.52 (inactive),0.104 (inactive),-0.194 (inactive),-1.05,0.303,0.43 (inactive),0.666,-1.75,-2.18 (inactive),-0.215 (inactive),-0.0171 (inactive)
C=CC[C@]1(C(=O)NCc2ccccc2)COC(c2ccc(OCCCO)cc2)=N1,-0.137,-1.92 (inactive),-1.4 (inactive),-0.267 (inactive),-0.0025 (inactive),0.02 (inactive),0.729 (inactive),-0.145 (inactive),-0.874,0.001,-0.398 (inactive),0.779,-0.823,-4.86 (inactive),-0.059 (inactive),-0.0405 (inactive)
CCCCN1CC=CC23O[C@@H]4C=CCOC(=O)[C@@H]4[C@H]2C(=O)N(CCO)[C@@H]3C1=O (some centres undefined),-0.394,1.31 (inactive),-0.202 (inactive),-0.161 (inactive),-0.208 (inactive),-0.322 (inactive),0.233 (inactive),0.109 (inactive),-0.236,-0.239,0.64 (inactive),-0.964,1.12,-3.84 (inactive),-0.338 (inactive),-0.424 (inactive)
COC(=O)C1(CC(C)C)C=C2C(=C(C(C)C)C(=O)C2C)CN1 (centres undefined),-0.947,1.46 (inactive),-1.56 (inactive),-1.18 (inactive),0.399 (inactive),0.271 (inactive),-0.592 (inactive),-0.113 (inactive),-1.97,0.732,-0.418 (inactive),0.172,1.24,-6.06 (inactive),0.677 (inactive),0.675 (inactive)
N#Cc1ccc(C(O)C2C=CC3C(=O)N(c4ccccc4)C(=O)C3N2Nc2ccc([N+](=O)[O-])cc2)cc1 (centres undefined),-0.298,-0.0292 (inactive),-0.291 (inactive),0.154 (inactive),1.01 (inactive),-0.114 (inactive),-1.15 (inactive),-0.224 (inactive),-0.783,-0.162,1.04 (inactive),0.807,-1.84,-4.34 (inactive),-0.138 (inactive),-1.24 (inactive)
CCCCCCc1nc(-c2ccc(OC)nc2)cc2c1[Si](C(C)C)(C(C)C)OC2,0.0579,0.721 (inactive),0.426 (inactive),-3.12 (inactive),-0.0391 (inactive),-0.483 (inactive),0.37 (inactive),0.212 (inactive),0.343,-0.0525,-0.0275 (inactive),-0.019,-1.99,-3.55 (inactive),-0.0362 (inactive),0.237 (inactive)
O=C1N(Cc2ccccc2)c2ccccc2[C@H]2OC(c3ccc(OCCCO)cc3)=N[C@@]12Cc1ccccc1,-1.46,-0.084 (inactive),-3.4 (inactive),0.983 (inactive),0.565 (inactive),2.15 (inactive),0.383 (inactive),-0.362 (inactive),-3.36,0.0297,0.447 (inactive),0.821,-2.41,-2.4 (inactive),-0.335 (inactive),-0.59 (inactive)
COc1ccccc1CN1C(=O)c2ccccc2[C@@H](C(=O)NCCCN(C)C)[C@@H]1c1ccc(CO)cc1,0.619,-1.37 (inactive),1.22 (inactive),0.0824 (inactive),0.292 (inactive),-0.942 (inactive),0.65 (inactive),1.37 (inactive),1.09,-0.0426,-0.0888 (inactive),0.66,-2.34,3.27 (inactive),-0.343 (inactive),-0.136 (inactive)
C=C(/C(=C/C[C@@H](OC(C)=O)c1ccccc1OCCO)c1cc(C(=O)OC)ccc1OC)C(C)C,0.862,-1.18 (inactive),-0.296 (inactive),-1.22 (inactive),0.0478 (inactive),0.508 (inactive),1.62 (inactive),1.04 (inactive),0.676,-0.323,0.988 (inactive),0.839,-2.8,-4.71 (inactive),0.689 (inactive),0.766 (inactive)
CC(C)(C)OC(=O)CC[C@]1(C(=O)N2CCOCC2)N=C(c2ccc(OCCCO)cc2)O[C@H]1c1ccccc1CN=[N+]=[N-],0.125,-0.0255 (inactive),-0.362 (inactive),-0.0668 (inactive),1.78 (inactive),-0.459 (inactive),0.565 (inactive),0.088 (inactive),0.0933,0.0159,0.518 (inactive),0.792,-1.79,-6.05 (inactive),-0.0845 (inactive),-0.314 (inactive)
Cc1ccc(F)cc1S(=O)(=O)N[C@@H]1CCN(Cc2ccc3c(c2)OCO3)C1,-0.622,-4.86 (inactive),-0.584 (inactive),0.171 (inactive),-0.177 (inactive),0.34 (inactive),-0.572 (inactive),-2.33 (inactive),0.224,0.13,0.92 (inactive),0.321,0.531,-3.75 (inactive),-0.201 (inactive),-0.271 (inactive)
COC(=O)[C@]1(CO)N=C(c2ccc(OCCCO)cc2)O[C@@H]1c1ccccc1CN=[N+]=[N-],-0.318,0.443 (inactive),-0.529 (inactive),0.415 (inactive),-0.677 (inactive),-0.299 (inactive),-0.246 (inactive),0.321 (inactive),-0.15,-0.21,0.495 (inactive),-0.116,-0.217,-5 (inactive),-0.33 (inactive),-0.658 (inactive)
